Assay [1] relates to Tyrosine-protein kinase ABL1 (Homo sapiens), P00519 [T315I]. The conditions noted are these: at 1 µM.
Assay [2] has as its system Tyrosine-protein kinase ABL1 (Homo sapiens), P00519 [Y253F]. The conditions noted are these: at 0.1 µM.
Assay [3] has the same test system. The conditions noted are these: at 1 µM.
Assay [4] has as its target Tyrosine-protein kinase ABL1 (Homo sapiens) (UniProt P00519). The conditions noted are these: at 0.1 µM.
The target is the same in assay [5]. As to conditions: at 1 µM.
Assay [6] deals with ALK tyrosine kinase receptor (Homo sapiens) (UniProt Q9UM73). As to conditions: at 0.1 µM.
Assay [7] has the same target. As to conditions: at 1 µM.
The target in assay [8] is Tyrosine-protein kinase ABL2 (Homo sapiens) (UniProt P42684). As to conditions: at 0.1 µM.
Assay [9] has the same target. As to conditions: at 1 µM.
Assay [10] addresses Tyrosine-protein kinase receptor UFO (Homo sapiens) (UniProt P30530). The conditions noted are these: at 0.1 µM.

For orientation: inhibition means the relative decrease from the control value, in per cent.

Chain of ALK tyrosine kinase receptor (Homo sapiens) (Q9UM73 19-1620 limits assumed): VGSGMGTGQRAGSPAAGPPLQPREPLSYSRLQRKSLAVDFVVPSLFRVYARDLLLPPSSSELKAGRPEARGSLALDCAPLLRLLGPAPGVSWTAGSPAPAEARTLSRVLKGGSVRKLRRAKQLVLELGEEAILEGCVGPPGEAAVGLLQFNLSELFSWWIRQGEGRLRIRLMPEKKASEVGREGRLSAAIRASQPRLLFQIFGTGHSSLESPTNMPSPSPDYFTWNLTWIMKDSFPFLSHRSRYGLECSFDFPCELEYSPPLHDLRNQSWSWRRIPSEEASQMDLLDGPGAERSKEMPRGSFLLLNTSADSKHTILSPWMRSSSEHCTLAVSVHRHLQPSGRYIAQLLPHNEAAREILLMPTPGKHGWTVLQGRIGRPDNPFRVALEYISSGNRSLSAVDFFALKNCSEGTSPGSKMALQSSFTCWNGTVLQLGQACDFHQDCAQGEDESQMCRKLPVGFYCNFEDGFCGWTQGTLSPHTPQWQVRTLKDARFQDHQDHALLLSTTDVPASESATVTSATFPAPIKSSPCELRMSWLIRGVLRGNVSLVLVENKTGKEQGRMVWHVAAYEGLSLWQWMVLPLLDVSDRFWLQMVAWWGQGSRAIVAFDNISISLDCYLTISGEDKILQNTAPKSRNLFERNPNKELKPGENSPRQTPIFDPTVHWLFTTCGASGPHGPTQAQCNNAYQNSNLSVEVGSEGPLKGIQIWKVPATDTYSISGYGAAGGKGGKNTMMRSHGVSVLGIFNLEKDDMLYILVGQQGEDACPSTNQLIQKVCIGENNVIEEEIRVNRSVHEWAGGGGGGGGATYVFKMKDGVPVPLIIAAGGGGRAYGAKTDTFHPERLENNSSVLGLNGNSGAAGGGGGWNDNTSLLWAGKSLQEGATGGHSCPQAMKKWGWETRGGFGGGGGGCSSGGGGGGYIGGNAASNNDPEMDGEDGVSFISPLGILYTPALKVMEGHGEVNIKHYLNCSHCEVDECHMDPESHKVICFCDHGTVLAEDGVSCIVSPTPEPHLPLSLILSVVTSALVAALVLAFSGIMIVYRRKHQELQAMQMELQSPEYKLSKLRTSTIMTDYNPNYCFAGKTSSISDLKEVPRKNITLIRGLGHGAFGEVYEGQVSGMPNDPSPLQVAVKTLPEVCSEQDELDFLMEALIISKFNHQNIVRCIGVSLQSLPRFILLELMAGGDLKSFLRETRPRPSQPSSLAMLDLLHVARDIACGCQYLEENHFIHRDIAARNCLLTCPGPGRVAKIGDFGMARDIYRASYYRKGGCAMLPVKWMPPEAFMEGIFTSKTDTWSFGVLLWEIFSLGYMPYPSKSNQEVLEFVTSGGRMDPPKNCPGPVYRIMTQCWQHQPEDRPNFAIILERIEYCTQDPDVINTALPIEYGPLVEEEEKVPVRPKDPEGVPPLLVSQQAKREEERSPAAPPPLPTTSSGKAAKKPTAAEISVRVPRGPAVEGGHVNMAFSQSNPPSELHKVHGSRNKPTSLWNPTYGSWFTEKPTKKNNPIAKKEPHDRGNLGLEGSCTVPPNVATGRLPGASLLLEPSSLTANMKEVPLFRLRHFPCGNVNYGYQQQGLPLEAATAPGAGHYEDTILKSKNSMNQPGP
Chain of Tyrosine-protein kinase ABL2 (Homo sapiens) (P42684 whole entry): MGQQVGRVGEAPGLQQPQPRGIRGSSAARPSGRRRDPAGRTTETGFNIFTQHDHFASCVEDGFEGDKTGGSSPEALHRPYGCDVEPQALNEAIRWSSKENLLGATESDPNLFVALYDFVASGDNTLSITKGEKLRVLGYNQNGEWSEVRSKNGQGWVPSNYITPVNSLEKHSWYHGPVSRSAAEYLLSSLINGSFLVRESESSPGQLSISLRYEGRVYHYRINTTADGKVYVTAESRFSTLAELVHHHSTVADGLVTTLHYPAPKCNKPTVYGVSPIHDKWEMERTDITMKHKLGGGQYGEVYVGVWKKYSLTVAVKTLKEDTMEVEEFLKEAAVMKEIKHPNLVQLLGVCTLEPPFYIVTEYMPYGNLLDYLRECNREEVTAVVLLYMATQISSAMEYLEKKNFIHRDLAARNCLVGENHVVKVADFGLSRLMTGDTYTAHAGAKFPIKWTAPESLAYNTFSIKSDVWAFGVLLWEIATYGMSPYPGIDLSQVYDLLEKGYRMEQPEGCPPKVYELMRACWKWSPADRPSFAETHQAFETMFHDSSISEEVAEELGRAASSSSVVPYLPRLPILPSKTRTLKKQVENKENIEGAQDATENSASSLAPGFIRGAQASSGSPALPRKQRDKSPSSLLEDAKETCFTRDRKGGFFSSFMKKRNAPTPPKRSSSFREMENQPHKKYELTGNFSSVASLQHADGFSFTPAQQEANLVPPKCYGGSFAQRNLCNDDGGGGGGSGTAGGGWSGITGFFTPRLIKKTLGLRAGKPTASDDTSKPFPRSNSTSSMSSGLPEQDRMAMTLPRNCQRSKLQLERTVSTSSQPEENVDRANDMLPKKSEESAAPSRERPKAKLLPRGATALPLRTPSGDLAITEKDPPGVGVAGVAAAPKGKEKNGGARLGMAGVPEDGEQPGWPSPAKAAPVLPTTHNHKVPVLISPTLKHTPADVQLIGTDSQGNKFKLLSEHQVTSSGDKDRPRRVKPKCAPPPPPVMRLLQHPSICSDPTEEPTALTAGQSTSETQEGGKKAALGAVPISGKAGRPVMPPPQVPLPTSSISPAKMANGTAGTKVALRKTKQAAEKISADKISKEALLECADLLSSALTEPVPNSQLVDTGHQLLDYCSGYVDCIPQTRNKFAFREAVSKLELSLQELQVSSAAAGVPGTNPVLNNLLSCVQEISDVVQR
Chain of Tyrosine-protein kinase receptor UFO (Homo sapiens) (P30530 whole entry): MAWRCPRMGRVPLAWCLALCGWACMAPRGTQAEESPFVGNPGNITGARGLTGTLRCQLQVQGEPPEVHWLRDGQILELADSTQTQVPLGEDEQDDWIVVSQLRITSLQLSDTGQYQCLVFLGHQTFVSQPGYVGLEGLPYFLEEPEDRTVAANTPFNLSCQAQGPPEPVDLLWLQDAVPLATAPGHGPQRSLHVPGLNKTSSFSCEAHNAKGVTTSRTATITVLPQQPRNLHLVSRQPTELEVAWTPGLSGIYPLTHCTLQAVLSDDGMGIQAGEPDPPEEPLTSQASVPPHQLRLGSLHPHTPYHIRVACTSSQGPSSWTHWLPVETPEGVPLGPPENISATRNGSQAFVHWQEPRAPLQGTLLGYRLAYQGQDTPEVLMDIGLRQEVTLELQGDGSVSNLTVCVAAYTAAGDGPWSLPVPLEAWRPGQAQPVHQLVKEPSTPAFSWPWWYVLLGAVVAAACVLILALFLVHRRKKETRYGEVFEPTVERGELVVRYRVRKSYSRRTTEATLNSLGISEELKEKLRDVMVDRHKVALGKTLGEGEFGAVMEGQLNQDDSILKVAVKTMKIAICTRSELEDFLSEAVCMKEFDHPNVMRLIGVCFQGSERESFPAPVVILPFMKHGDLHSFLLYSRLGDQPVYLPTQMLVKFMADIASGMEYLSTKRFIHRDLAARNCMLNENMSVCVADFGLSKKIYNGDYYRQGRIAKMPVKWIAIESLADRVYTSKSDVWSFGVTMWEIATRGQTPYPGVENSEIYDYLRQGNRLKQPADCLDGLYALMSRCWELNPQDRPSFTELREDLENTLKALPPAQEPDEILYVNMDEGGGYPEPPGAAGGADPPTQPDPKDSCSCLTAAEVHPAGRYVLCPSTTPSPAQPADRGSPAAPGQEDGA

On to `CCc1nccc2c1nc(-c1nonc1N)n2CC`, for which the inhibition is -0.14% in assay [1]; 2.18% in assay [2]; 2.26% in [3]; 1.88% in assay [4]; 7.3% in assay [5]; 0.99% in assay [6]. The inhibition was 0.3% in [7], 2.12% in assay [8], 9.26% in assay [9] and -0.45% in [10].

Regarding `C[C@@H](Oc1cc(-n2cnc3ccc(OCC4CCN(C)CC4)cc32)sc1C(N)=O)c1ccccc1Cl`, the inhibition in [1] was found to be 9.89%; in assay [2], 2.53%; in assay [3], 11%; in assay [4] it was 5.81%; in assay [5], 14%; in assay [6], 8.57%. Also, the inhibition in assay [7] was 24.5%; in assay [8], 8.53%; in assay [9], 12.4%; in assay [10] it was -5.23%.

For `Fc1ccc(-c2ncn(C3CCNCC3)c2-c2ccnc(Oc3ccc(F)c(F)c3)n2)cc1`, the inhibition is 1.7% in [1]; 1.79% in assay [2]; 2.98% in assay [3]; -1.26% in assay [4]; -1.29% in assay [5]; -1% in [6]. Also, the inhibition in [7] was 1.5%; in assay [8], -1.34%; in assay [9], 0.3%.

For the molecule `C/C(Nc1ccc(S(N)(=O)=O)cc1)=C1/C(=O)Nc2ccccc21`, the inhibition was 12.2% in assay [1]; -0.47% in assay [2]; 12.8% in assay [3]; 1.79% in assay [4]; 11.7% in assay [5]; -1.33% in [6]. Also, the inhibition in assay [7] was 14.2%; in assay [8] it was -0.23%; in assay [9], 10.1%; in [10] it was 0.11%.

For the molecule `Cc1ccc(C(=O)NC(C)C)cc1-c1ccc(C(=O)NCC2CC2)cc1`, the inhibition in [1] was 0.58%; in [2], -2.81%; in assay [3] it was -0.96%; in assay [4], 0.14%; in assay [5] it was 1.26%; in assay [6] it was -4.4%. Moreover, the inhibition is -3.45% in [7], -2.09% in assay [8], -0.41% in [9] and 2.35% in [10].

For the molecule `NC(=O)c1cc(-c2ccncc2)cc(-c2ccccc2)c1N`, the inhibition in assay [1] was determined as 3.04%; in assay [2] it was 8.23%; in assay [3] it was 40.8%; in assay [4], 7.61%; in [5] it was 40.2%; in assay [6] it was 3.8%. Moreover, the inhibition is 5.19% in assay [7], 6.19% in assay [8], 54.2% in [9] and -7.51% in [10].

With `Cc1ccc(NC(=O)c2ccoc2)cc1-c1ccc(C(=O)NCC2CC2)cc1`, the inhibition in assay [1] is 1.92%; in assay [2], 1.38%; in assay [3], -0.92%; in [4] it was 1.09%; in assay [5] it was 1.49%; in [6], 1.85%. Moreover, the inhibition in [7] was 4.11%; in assay [8], 2.28%; in assay [9], 2.36%; in assay [10], -3.64%.

Regarding `O=C1Nc2ccc(I)cc2C1=Cc1cc(Br)c(O)c(Br)c1`, the inhibition was 2.95% in assay [1]; 1.68% in [2]; 5.83% in assay [3]; 5.59% in assay [4]; 6.33% in assay [5]; 3.04% in assay [6]. Also, the inhibition was 4.7% in assay [7], 4.07% in assay [8], 6.48% in assay [9] and -5.83% in assay [10].

For `CS(=O)(=O)CCNCc1ccc(-c2ccc3ncnc(Nc4ccc(OCc5ccccc5)c(Br)c4)c3c2)o1`, the inhibition is 1.57% in assay [1]; 4.14% in [2]; 4.05% in assay [3]; 3.09% in assay [4]; 2.83% in [5]; -0.91% in [6]. For the same molecule, the inhibition in [7] is 1.84%; in assay [8], 0.83%; in [9], 4.36%; in assay [10], -6.75%.

Regarding `O=C1Nc2ccccc2/C1=C/Nc1ccc(-n2cncn2)cc1`, the inhibition was 17.2% in assay [1]; 3.13% in assay [2]; 13.1% in assay [3]; 1.87% in assay [4]; 13.5% in assay [5]; 1.97% in assay [6]. Further, the inhibition in assay [7] was 11.8%; in assay [8], 3.58%; in [9] it was 7.69%; in assay [10] it was -6.88%.

Regarding `CCS(=O)(=O)c1ccc(OC)c(Nc2ncc(-c3cccc(-c4ccccc4F)c3)o2)c1`, the inhibition in [1] is 18%; in assay [2], 60.6%; in assay [3], 91.4%; in assay [4] it was 13.7%; in [5], 77.8%; in assay [6] it was 1.79%. For the same molecule, the inhibition in [7] was 4.33%; in assay [8], 7.9%; in [9], 65.1%; in assay [10], 0.9%.

`Cc1nnc(-c2ccc(C)c(-c3ccc(C(=O)NCc4ccc(Cl)cc4)cc3)c2)o1`: the inhibition in [1] was 3.98%; in assay [2], 3.1%; in assay [3] it was 5.29%; in assay [4] it was -2.31%; in assay [5] it was 1.59%; in assay [6] it was -1.04%. The inhibition in assay [7] was 0.41%; in assay [8], -0.31%; in [9], 2.57%; in [10] it was -5.93%.

`NS(=O)(=O)c1ccc(Nc2cc(-c3ccc(O)c(F)c3)n[nH]2)cc1`: the inhibition in assay [1] is 22.8%; in assay [2], 2.85%; in assay [3], 35.6%; in assay [4] it was 0.38%; in assay [5], 34.8%; in [6], -2.35%. The inhibition stood at 8.38% in assay [7], 0.56% in [8], 16.9% in assay [9] and 1.86% in assay [10].

In the case of `FC(F)(F)c1cccc(Nc2nccc(-c3cnn4nc(-c5ccccc5)ccc34)n2)c1`, the inhibition in assay [1] is 1.88%; in [2], -1.1%; in assay [3] it was 3.96%; in assay [4], -0.03%; in assay [5], 5.59%; in assay [6], 1.89%. Besides, the inhibition in assay [7] was 1.6%; in [8] it was 3.3%; in assay [9], 3.79%; in assay [10], -3.39%.

In the case of `COc1cccc(-n2cnc3c(N/N=C/c4ccncc4)ncnc32)c1`, the inhibition was 28.5% in assay [1]; 44.6% in assay [2]; 85.3% in assay [3]; 29% in [4]; 72.2% in assay [5]; -1.9% in assay [6]. Further, the inhibition in [7] is -4.64%; in [8], 12.7%; in assay [9], 59.5%; in assay [10], 3.99%.

As to `COc1cc2ncn(-c3cc(OCc4ccccc4C(F)(F)F)c(C(C)=O)s3)c2cc1OC`, the inhibition in [1] came out at 4.77%; in assay [2], 3.33%; in assay [3], 4.29%; in assay [4], 5.34%; in assay [5], 10.7%; in assay [6], 2.65%. In addition, the inhibition is 3.72% in [7], 6.5% in [8], 10.4% in [9] and -3.01% in [10].

Take `COc1cc(Nc2ncc(-c3ccccc3)o2)cc(OC)c1OC`: the inhibition in assay [1] is 22.3%; in assay [2] it was 16.7%; in assay [3], 69.2%; in assay [4], 7.54%; in assay [5], 52.3%; in assay [6], -2.74%. Further, the inhibition was -0.68% in [7], 9.54% in assay [8], 52.1% in assay [9] and -0.73% in [10].

Source of the values: ChEMBL document CHEMBL1961873, “Compounds: GSK PKIS; Assays: Nanosyn kinase panel” (2012).
